Structures are written as SMILES. Values joined by “and” are separate entries in the source; they are usually repeats but may differ in a detail not shown here. Equal values may be shown once. Unmarked numbers belong to inactive results. Results filed as inconclusive are left out. Active and inactive are the calls of the source. Unless noted, the call rests on the fitted dose curve; in most records, active means well fitted curve in the direction sought with a large enough effect; inconclusive means small, poorly fitted or top-dose-only effect, or another doubt; inactive means no such curve, though single readings can be large; an effect the other way counts as inactive or inconclusive.

This is an account of results in PubChem BioAssay (NCATS).

Experiment [1] deals with Voltage-gated inwardly rectifying potassium channel KCNH2 (Homo sapiens) (UniProt Q12809). The experiment can be described thus: qHTS Assay for Small Molecule Inhibitors of the Human hERG Channel Activity (AID 588834).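 Further: lower thallium flux fluorescence means stronger hERG block; nearly all actives have a fitted effect of over 50% in size.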 Further: potency means the concentration at half of the fitted maximal effect. On activity change, negative = inhibition: top concentration of the series differs between compounds; on the % scale 0 is the no-effect control and ±100 the full control effect. The method in brief: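 U2OS cells transduced with hERG via BacMam (MOI ~100), plated 2000/well, loaded with FluxOR thallium dye, compound ~10 min, then stimulation buffer; fluorescence decrease read kinetically; AC50 from Hill fits.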
A general note: In qHTS, concentration-response curves come from the screen itself.

The target of experiment [2] is Luciferin 4-monooxygenase (Photinus pyralis) (UniProt P08659). Put plainly: Biochemical firefly luciferase enzyme assay for NPC (AID 624030). Further: nearly all actives have a fitted effect of over 70% in size. Further: potency means the concentration at half of the fitted maximal effect.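 On activity change, negative = inhibition: purified P. pyralis luciferase at 10 nM with luciferin and ATP substrate; series mostly up to about 59 µM; 0% = DMSO and -100% = full luciferase inhibition by PTC124 control.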 The gist of the method: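 Direct inhibition of firefly luciferase enzyme (10 nM final, 50 mM Tris Acetate) assessed by luminescence within 5 minutes. Percent activity scaled between DMSO and PTC124 positive control, with concentration-effect curves classified by fit quality and response.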

Experiment [3] is described as follows: S16 Schwann cell viability assay (CellTiter-Glo assay) (AID 624031).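 Further: native untransfected S16 rat Schwann cells; cellular ATP luminescence as a viability measure; series mostly up to about 58 µM; plate controls were DMSO-treated cells for no effect and cell-free wells for full effect; nearly all actives have a fitted effect of over 70% in size.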 The method in brief:
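Following overnight culture in 10% FBS DMEM, parental S16 rat Schwann cells are dosed for 24 h at 37 °C. Viability is read as CellTiter-Glo luminescence and expressed as % activity relative to DMSO (0%) and no-cell wells.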

The nature of experiment [4]: S16 Schwann cell PMP22 intronic element beta-lactamase assay (AID 624044; calls by dose curve;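 further: 0% = DMSO and -100% = potassium clavulanate positive control; nearly all actives have a fitted effect of over 15% in size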). The gist of the method: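 Rat S16 Schwann cells with beta-Lac driven by a PMP22 intronic element, compound-treated 24 h at 37 °C. LiveBLAzer FRET B/G read: 460 nm normalized to potassium clavulanate vs DMSO; 535 nm FRET as viability; concentration-effect curves classified.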
A short description of experiment [5]: S16 Schwann cell PMP22 intronic element firefly luciferase assay (AID 624032). Further: nearly all actives have a fitted effect of over 30% in size. Further: potency means the concentration at half of the fitted maximal effect.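 On activity change, negative = inhibition: series mostly up to about 58 µM; plate controls were DMSO for no effect and PTC124 positive control mean for full effect.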 The method in brief:
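Luciferase reporter of PMP22 intronic-element expression in stably transfected S16 rat Schwann cells, read by ONE-Glo luminescence after 24 h compound exposure at 37 C. Activity scaled between DMSO (0%) and positive-control PTC124; concentration-effect curves quality-classified.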

Experiment [6] has as its target Glutaminase kidney isoform, mitochondrial (Homo sapiens) (UniProt O94925). Put plainly: qHTS for Inhibitors of Glutaminase (GLS): LOPAC Validation (AID 624146). Further: nearly all actives have a fitted effect of over 60% in size. Further: potency means the concentration at half of the fitted maximal effect.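 On activity change, negative = inhibition: glutamate product detected by oxidase and peroxidase coupled Amplex red fluorescence gain; series mostly up to about 46 µM; on the % scale 0 is the no-effect control and ±100 the full control effect.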 The gist of the method: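 hKGA; 45 mM KH2PO4 pH 8.2 + 0.02% Tween-20; cpd via pin tool; 1 mM Gln soln; GluOx/HRP/Amplex Red; RT 30 min; fluor. t0 & final.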
The nature of experiment [7]: qHTS of Trypanosoma Brucei Inhibitors: LOPAC Validation (AID 624147). Further: 0% is about no effect. The method in brief: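 Glycolytic pyruvate kinase of T. brucei was incubated with substrate, test compound and 130 uM ADP for 45 minutes at room temperature. Luminescent Kinase-Glo Plus signal was measured after 10 minutes.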
The target of experiment [8] is Glucagon-like peptide 1 receptor (Homo sapiens) (UniProt P43220). The experiment can be described thus: qHTS of GLP-1 Receptor Agonists: LOPAC Validation (AID 624148).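 Further: luminescence from a luciferase reporter switched on by cAMP; 0% is about no effect; higher luminescence signal means agonism.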 The method in brief:
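Agonism scored as increased luciferase luminescence driven by cAMP in HEK293 clones carrying GLP-1R. Cells settled 12 hours, received compound for 4-6 hr at 37 deg C, 5% CO2, and were read after 12 min detection reagent at RT.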

Experiment [9] can be described thus: qHTS of Nrf2 Activators: LOPAC Validation (AID 624149). Further: 0% is about no effect. The gist of the method: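 AREc32 cells carrying an ARE-driven firefly luciferase were grown overnight in OPTI-MEM with 5% FBS, then exposed to compounds for 24 hr at 37 deg C. Luciferase signal was read after 30 min with Steady-Glo at RT.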
Experiment [10] is described as follows: Cytotoxicity counterscreen for NFkB agonists and antagonists (AID 624476;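 further: cells exposed to compound for 48 hours; on the % scale 0 is the no-effect control and ±100 the full control effect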). (A counterscreen serves to expose hits that act by an unwanted route or on another target.)

Chain of Glutaminase kidney isoform, mitochondrial (Homo sapiens) (O94925 whole entry, looked up, canonical isoform): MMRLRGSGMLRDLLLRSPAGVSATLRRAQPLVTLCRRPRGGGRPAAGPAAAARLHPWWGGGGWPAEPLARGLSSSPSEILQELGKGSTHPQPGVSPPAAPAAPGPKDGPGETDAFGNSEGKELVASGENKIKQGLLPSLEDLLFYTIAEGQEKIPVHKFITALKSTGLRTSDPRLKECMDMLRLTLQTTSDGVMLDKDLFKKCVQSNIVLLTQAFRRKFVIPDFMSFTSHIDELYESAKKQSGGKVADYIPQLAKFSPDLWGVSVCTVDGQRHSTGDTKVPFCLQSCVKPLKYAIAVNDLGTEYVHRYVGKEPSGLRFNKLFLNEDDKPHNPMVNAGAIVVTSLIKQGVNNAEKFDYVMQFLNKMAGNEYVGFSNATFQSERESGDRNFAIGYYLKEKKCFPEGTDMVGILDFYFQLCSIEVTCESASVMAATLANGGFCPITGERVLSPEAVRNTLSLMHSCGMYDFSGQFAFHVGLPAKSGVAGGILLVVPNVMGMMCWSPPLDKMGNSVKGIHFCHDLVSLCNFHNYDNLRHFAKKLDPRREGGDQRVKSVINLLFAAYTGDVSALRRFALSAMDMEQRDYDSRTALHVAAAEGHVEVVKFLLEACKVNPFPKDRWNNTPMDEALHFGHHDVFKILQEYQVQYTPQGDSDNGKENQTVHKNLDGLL
Chain of Voltage-gated inwardly rectifying potassium channel KCNH2 (Homo sapiens) (Q12809 whole entry, looked up): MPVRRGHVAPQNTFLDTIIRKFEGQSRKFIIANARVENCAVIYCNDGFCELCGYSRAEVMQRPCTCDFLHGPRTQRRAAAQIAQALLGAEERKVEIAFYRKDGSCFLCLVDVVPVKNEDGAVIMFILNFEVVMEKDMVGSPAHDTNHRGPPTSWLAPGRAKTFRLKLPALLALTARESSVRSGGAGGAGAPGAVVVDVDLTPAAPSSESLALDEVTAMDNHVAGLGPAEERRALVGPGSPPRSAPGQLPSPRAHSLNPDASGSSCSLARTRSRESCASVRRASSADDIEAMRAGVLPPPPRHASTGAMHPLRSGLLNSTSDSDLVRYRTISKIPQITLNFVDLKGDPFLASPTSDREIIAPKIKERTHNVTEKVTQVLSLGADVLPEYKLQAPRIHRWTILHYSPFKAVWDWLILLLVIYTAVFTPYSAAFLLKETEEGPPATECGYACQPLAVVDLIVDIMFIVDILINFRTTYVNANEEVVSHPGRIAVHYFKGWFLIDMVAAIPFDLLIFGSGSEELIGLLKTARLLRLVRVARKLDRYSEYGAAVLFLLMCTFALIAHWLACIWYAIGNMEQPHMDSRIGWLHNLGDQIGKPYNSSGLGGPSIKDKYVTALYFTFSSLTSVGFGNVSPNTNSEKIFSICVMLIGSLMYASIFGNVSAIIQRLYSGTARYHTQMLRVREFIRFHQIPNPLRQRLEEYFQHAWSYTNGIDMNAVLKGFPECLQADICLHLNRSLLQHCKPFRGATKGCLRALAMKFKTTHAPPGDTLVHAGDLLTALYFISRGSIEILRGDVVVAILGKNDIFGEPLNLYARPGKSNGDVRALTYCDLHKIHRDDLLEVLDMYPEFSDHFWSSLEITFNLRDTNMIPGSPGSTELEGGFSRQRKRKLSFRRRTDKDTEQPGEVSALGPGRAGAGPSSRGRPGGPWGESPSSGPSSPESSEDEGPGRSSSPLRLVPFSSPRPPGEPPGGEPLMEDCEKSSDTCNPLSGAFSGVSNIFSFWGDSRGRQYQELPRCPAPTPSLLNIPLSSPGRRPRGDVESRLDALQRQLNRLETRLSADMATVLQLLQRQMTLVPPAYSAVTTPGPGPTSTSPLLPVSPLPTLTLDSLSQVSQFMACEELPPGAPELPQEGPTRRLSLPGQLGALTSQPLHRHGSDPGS
Chain of Glucagon-like peptide 1 receptor (Homo sapiens) (P43220 whole entry, looked up): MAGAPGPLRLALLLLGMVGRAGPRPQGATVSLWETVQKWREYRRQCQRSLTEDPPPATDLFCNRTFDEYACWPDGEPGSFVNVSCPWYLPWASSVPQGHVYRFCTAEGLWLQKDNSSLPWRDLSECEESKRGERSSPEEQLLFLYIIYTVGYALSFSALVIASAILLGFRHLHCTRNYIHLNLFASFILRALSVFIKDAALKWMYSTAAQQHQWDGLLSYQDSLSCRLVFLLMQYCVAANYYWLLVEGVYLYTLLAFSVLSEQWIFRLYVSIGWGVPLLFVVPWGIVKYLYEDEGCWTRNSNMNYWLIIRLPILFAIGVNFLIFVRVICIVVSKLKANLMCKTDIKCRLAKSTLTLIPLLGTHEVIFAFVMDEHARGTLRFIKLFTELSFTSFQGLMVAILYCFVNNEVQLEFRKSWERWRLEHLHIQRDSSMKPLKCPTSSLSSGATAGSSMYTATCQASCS
Chain of Luciferin 4-monooxygenase (Photinus pyralis) (P08659 whole entry, looked up): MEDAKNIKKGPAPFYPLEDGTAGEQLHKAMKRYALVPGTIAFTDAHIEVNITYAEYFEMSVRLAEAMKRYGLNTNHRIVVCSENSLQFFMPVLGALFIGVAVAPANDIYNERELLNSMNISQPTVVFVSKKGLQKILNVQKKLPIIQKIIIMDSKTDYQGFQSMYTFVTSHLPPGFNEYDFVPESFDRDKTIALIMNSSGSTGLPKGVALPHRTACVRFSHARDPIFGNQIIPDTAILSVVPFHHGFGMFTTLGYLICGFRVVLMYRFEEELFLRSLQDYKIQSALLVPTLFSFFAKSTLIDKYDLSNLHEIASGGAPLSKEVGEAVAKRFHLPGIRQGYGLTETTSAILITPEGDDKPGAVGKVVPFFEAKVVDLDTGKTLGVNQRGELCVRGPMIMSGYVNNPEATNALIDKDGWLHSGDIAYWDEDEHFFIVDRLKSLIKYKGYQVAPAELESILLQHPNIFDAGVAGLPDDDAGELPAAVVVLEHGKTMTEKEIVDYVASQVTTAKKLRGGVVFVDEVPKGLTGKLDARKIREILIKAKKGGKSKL

Consider `CC(C)=CC1C(C(=O)OCN2C(=O)C3=C(CCCC3)C2=O)C1(C)C` (stereo unspecified), for which the Potency in [1] is 20 µM (active). Moreover, the Potency entry in experiment [2] was “inactive”. Besides, the call in experiment [3] and in [4] was inactive.
Regarding `C=C(C)[C@H]1CN[C@H](C(=O)O)[C@H]1CC(=O)O`, the Potency result in experiment [1], in experiment [5] and in experiment [6] was “inactive” throughout. The outcome in [3], in [7], in [8] and in [9] was inactive.
Take `C[C@]12CCC(=O)C=C1CC[C@@H]1[C@@H]2CC[C@]2(C)C(=O)CC[C@@H]12`: the Potency result in [1] and in experiment [5] was “inactive” throughout. Further, the molecule was classed as inactive in experiment [3] and in experiment [4].
For `CCCCC/C=C\C/C=C\C/C=C\C/C=C\CCCC(=O)NCC(=O)O`, the Potency entry in [1] and in experiment [6] was “inactive” throughout. The activity change, negative = inhibition in experiment [2] was -1.65% [at 5.2 µM]; in experiment [5], -9.07% [at 5.34 µM]. Besides, the activity change, negative = cytotoxicity in experiment [3] was -23.3% [at 5.34 µM]. Moreover, the molecule was called inactive in experiment [7], in experiment [8] and in experiment [9].
Turning to `CCCCCCCCCC(=O)O[C@H]1CC[C@H]2[C@@H]3CCC4=CC(=O)CC[C@@H]4[C@H]3CC[C@]12C`, the Potency result in experiment [1] and in [5] was “inactive” throughout. Besides, the result in experiment [3] and in [4] was inactive.
For `O=C1OC(c2ccc(O)c(S(=O)(=O)O)c2)(c2ccc(O)c(S(=O)(=O)O)c2)c2c(Br)c(Br)c(Br)c(Br)c21`, the Potency result in experiment [1] and in experiment [5] was “inactive” throughout. Moreover, the Potency in experiment [2] is 28.7 µM (active). Besides, the molecule was classed as inactive in [3] and in [4].
With `Cc1nnc2n1-c1ccc(Cl)cc1C(c1ccccc1)=NC2`, the Potency result in experiment [1] and in [5] was “inactive” throughout. The result in experiment [3] and in experiment [4] was inactive.
For `CCOC(=O)CC(SP(=S)(OC)OC)C(=O)OCC` (stereo unspecified), the Potency entry in [1] and in experiment [5] was “inactive” in each case. Besides, the call in experiment [3] was inactive.
For `CN1C(=O)CCS(=O)(=O)C1c1ccc(Cl)cc1` (stereo unspecified), the Potency result in experiment [1], in [2], in experiment [5] and in [6] was “inactive” in each case. The result in [3], in [7], in experiment [8] and in experiment [9] was inactive.
Regarding `COc1ccc2c(c1)C13CCCC[C@@H]1C(C2)N(C)CC3` (stereo partly specified), the Potency entry in experiment [1], in [2] and in [5] was “inactive” each time. The outcome in experiment [3] and in [4] was inactive.
As for `CC(C)NC(C)C`, the Potency entry in experiment [1], in [2] and in [5] was “inactive” in each case.
For the molecule `COC(=O)C(c1ccccc1)C1CCCCN1` (stereo unspecified), the Potency result in experiment [1], in experiment [2] and in experiment [5] was “inactive” in each case. The molecule was called inactive in [3] and in experiment [4].
In the case of `O=P1(N(CCCl)CCCl)NCCCO1` (stereo unspecified), the Potency result in experiment [1], in experiment [2], in experiment [5] and in experiment [6] was “inactive” throughout. Further, the result in [3], in experiment [7], in experiment [8], in experiment [9] and in experiment [10] was inactive.
Take `NCCc1ccc(O)cc1`: the Potency entry in experiment [1], in [2], in [5] and in [6] was “inactive” throughout. The call in experiment [3], in experiment [4], in experiment [7], in experiment [8] and in [9] was inactive.
Regarding `C[C@](O)(CS(=O)(=O)c1ccc(F)cc1)C(=O)Nc1ccc(C#N)c(C(F)(F)F)c1`, the Potency result in [1] and in experiment [2] was “inactive” each time. In [5], the Potency was 16.1 µM (active).
For `O=C(N/N=C/c1ccc([N+](=O)[O-])o1)c1cc([N+](=O)[O-])cc([N+](=O)[O-])c1O`, the Potency entry in experiment [1] and in [5] was “inactive” throughout. Further, the result in experiment [3] and in experiment [4] was inactive.
Regarding `Oc1ccc(Cl)cc1`, the Potency result in [1] and in experiment [5] was “inactive” in each case. Further, in experiment [3], the call was inactive.
For the molecule `O=c1[nH]oc2c1CCNC2`, the Potency entry in [1], in experiment [5] and in [6] was “inactive” throughout. Besides, the molecule was classed as inactive in experiment [3], in experiment [7], in experiment [8] and in experiment [9].
For `Clc1ccc(C(c2ccc(Cl)cc2)C(Cl)(Cl)Cl)cc1`, the Potency in experiment [1] was 31.6 µM (active); in experiment [5] it was 10.2 µM (active). Also, the Potency entry in experiment [2] was “inactive”. The call in [3] and in experiment [4] was inactive.
For `O=C(CCCN1CCC2(CC1)C(=O)NCN2c1ccccc1)c1ccc(F)cc1`, the Potency in experiment [1] was 1.78 µM (active) and 1 µM (active). In addition, the Potency result in experiment [2], in experiment [5] and in experiment [6] was “inactive” each time. Moreover, the call in experiment [3], in experiment [4], in experiment [8] and in experiment [9] was inactive.
`CC(C)c1cccc(C(C)C)c1O`: the Potency result in experiment [1], in [2] and in [5] was “inactive” in each case. For the same molecule, the molecule was called inactive in experiment [3], in experiment [4], in experiment [7], in experiment [8] and in experiment [9]. The Potency in experiment [6] was 4.47 µM (active).
As to `C[C@]12CC[C@@H]3c4ccc(OC(=O)N(CCCl)CCCl)cc4CC[C@H]3[C@@H]1CC[C@@H]2O`, the Potency entry in [1] and in experiment [5] was “inactive” in each case. Moreover, the molecule was called inactive in [3] and in [4].
With `CNC(C)(C)Cc1ccccc1`, the Potency entry in experiment [1] and in experiment [5] was “inactive” throughout. In addition, the result in experiment [3] was inactive.
As to `COc1cccc([C@@]2(O)CCCC[C@@H]2CN(C)C)c1`, the Potency entry in experiment [1], in experiment [2] and in [5] was “inactive” in each case. Moreover, the outcome in experiment [3] and in experiment [4] was inactive.
For `COC1CC(=C(c2cccs2)c2cccs2)C[N+](C)(C)C1` (stereo unspecified), the Potency entry in experiment [1] and in [5] was “inactive” throughout. Moreover, in [3], the molecule was classed as inactive.
`CC(C)(C)NCC(O)c1ccccc1Cl` (stereo unspecified): the Potency entry in [1], in experiment [5] and in experiment [6] was “inactive” in each case. For the same molecule, the call in experiment [3], in experiment [7] and in experiment [9] was inactive.
For the molecule `CCCCCCC(=O)CCCCCC/C=C/C[C@@H](O)[C@H](O)[C@@](N)(CO)C(=O)O`, the Potency entry in [1] is “inactive”. Moreover, the molecule was classed as inactive in experiment [3].
`CCCC(C)(COC(N)=O)COC(N)=O`: the Potency entry in experiment [1] and in experiment [5] was “inactive” throughout. Also, the molecule was called inactive in experiment [3] and in [4].
Take `NC(=O)c1cc([N+](=O)[O-])cc([N+](=O)[O-])c1`: the Potency entry in experiment [1] was “inactive”. The outcome in [3] and in [4] was inactive.
In the case of `Cc1nnc2n1-c1ccc(Cl)cc1C(c1ccccc1Cl)=NC2`, the Potency result in experiment [1] and in experiment [5] was “inactive” throughout. For the same molecule, the call in experiment [3] and in [4] was inactive.
